Experimental findings from PubChem BioAssay (NCATS) are described below.

Inconclusive results are not listed. The source made the active and inactive calls. Unless noted, the call rests on the fitted dose curve; in most records, active means well fitted curve in the direction sought with a large enough effect; inconclusive means small, poorly fitted or top-dose-only effect, or another doubt; inactive means no such curve, though single readings can be large; an effect the other way counts as inactive or inconclusive.

The target of experiment [1] is ATP-dependent 6-phosphofructokinase (Trypanosoma brucei brucei) (UniProt O15648). Description: qHTS Assay to Find Inhibitors of T. brucei phosphofructokinase: hit validation (AID 492961). Further: potency means the concentration at half of the fitted maximal effect. The gist of the method:
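PFK 1.25 nM, F6P 0.5 mM, ATP 0.1 mM, MgCl2 5 mM, 0.1 M TEA pH 8.0, Tween20 0.01%, BSA 0.1%; 45 min RT. ADP-Glo two-step detection, luminescence. qHTS titration; curve fitting with curve-class categorization.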
(In general: Quantitative high-throughput screening tests each substance at several concentrations.)

Experiment [2] concerns the target DNA polymerase III PolC-type (Bacillus subtilis (strain 168)) (UniProt P13267). Description: qHTS Validation Assay for the Inhibitors of DNA Replication in Gram-Positive Bacteria (AID 485295).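 Further: PicoGreen fluorescence of double-stranded DNA made on primed circular M13 template; series mostly up to about 57 µM.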 Put shortly: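 Reconstituted B. subtilis holoenzyme (Pol III, beta clamp, SSB, primase) was preincubated with compound at room temperature, then given single-stranded circular M13Gori plus dNTPs and NTPs. EDTA-containing PicoGreen stopped the reaction, and dsDNA product was read by fluorescence.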

Experiment [3] concerns the target Tumor susceptibility gene 101 protein (Homo sapiens) (UniProt Q99816). In words: qHTS Validation Assay for Iinhibitors of HIV-1 Budding by Blocking the Interaction of PTAP/TSG101 (AID 485342; calls by dose curve). Put shortly:
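Tsg101 binding domain (10 uM final) in pH 7.5 HEPES/NaCl/Tween 20/EDTA/TCEP buffer was mixed with pin-transferred compounds, then FITC-labeled PTAP peptide (50 nM final) was added; after 20 min at r.t., fluorescence polarization was read.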

The target of experiment [4] is Beta-2 adrenergic receptor (Homo sapiens) (UniProt P07550). Description: qHTS validation assay of beta-arrestin-biased ligands of beta2-adrenergic receptor (AID 485366). The gist of the method:
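Compound series up to 46 microM applied to beta2-AR/beta-arrestin Tango cells, 18 hr, 37 degrees C, 5% CO2. Read-out: tTA-driven luciferase luminescence, converted to %Activity; concentration-response curves assigned curve classes.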

Experiment [5] deals with Thioredoxin reductase 1, cytoplasmic (Rattus norvegicus) (UniProt O89049). Description: qHTS Assay for Substrates of Mammalian Selenoprotein Thioredoxin Reductase 1 (TrxR1) (AID 488772).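 Further: series mostly up to about 57 µM; a drop in NADPH fluorescence below the no-compound background marks a TrxR1 substrate.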 Put shortly:
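In this dual-purpose format, potential substrates are identified from the first fluorescence read after selenite addition, not from the 8-minute delta. Rat enzyme is preincubated with NADPH and then with compound at ~22 deg C.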

The target is the same in experiment [6]. In words: qHTS Assay for Inhibitors of Mammalian Selenoprotein Thioredoxin Reductase 1 (TrxR1) (AID 488773).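 Further: drop in NADPH fluorescence over an 8 min run after selenite addition; series mostly up to about 57 µM; nearly all actives have a fitted effect of over 40% in size.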 As to conditions: Potency: inhibition. The gist of the method: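 Inhibition is scored from the loss of NADPH fluorescence between first and last reads of an 8-min kinetic run. Selenite (400 uM) was the substrate, added after 15 min compound preincubation at room temperature.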

In experiment [7] the target is M-phase phosphoprotein 8 (Homo sapiens) (UniProt Q99549). In words: qHTS Validation Assay for Inhibitors for MPP8 Chromodomain Interactions with Methylated Histone Tails (AID 488949). Further: nearly all actives have a fitted effect of over 55% in size. Further: potency means the concentration at half of the fitted maximal effect. Put shortly:
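MPP8 (50 nM) was preincubated with biotinylated H3(1-18)K9me3 peptide (50 nM) in PBS pH 7.4, 0.01% Tween-20 for 30 min at room temperature, then with compounds for 30 min; binding was detected by AlphaScreen.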

In experiment [8] the target is Chromobox protein homolog 1 (Homo sapiens) (UniProt P83916). Description: qHTS Validation Assay for Inhibitors of HP1-beta Chromodomain Interactions with Methylated Histone Tails (AID 488953). Further: nearly all actives have a fitted effect of over 50% in size. Further: potency means the concentration at half of the fitted maximal effect. Put shortly:
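AlphaScreen proximity signal from streptavidin donor and nickel chelate acceptor beads (final 10 ug/mL) after 30 min dark incubation. Compounds had 30 min at room temperature with preformed complex of 50 nM HP1-beta and 50 nM b-H3(1-18)K9me3 in PBS pH 7.4 with 0.01% Tween-20.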

The target in experiment [9] is Methanococcus maripaludis chaperonin (MmCpn) (UniProt Q6LX38). Description: High-Throughput Screening for Modulators of Cytosolic Chaperonin Activity: MmCpn Primary Screen (AID 488978).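 Further: 50 nM MmCpn enzyme hydrolysing 30 µM ATP at 37 °C.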 Put shortly:
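MmCpn (50 nM final) was preincubated with compound 5 min at RT, then 30 uM ATP (final) was added and the reaction ran 10 min at 37C. ADP produced was detected by Transcreener HTRF (ex 320 nm; em 590/665 nm).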

Experiment [10] has as its target Thyrotropin receptor (Homo sapiens) (UniProt P16473). In words: qHTS Assay for Antagonists of the Thyroid Stimulating Hormone Receptor (AID 488980). Further: series mostly up to about 58 µM. The gist of the method: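 HEK293 cells transfected with human TSHR, suspended in HEPES-buffered HBSS with 70 uM RO 20-1724, were treated with compounds plus TSH at EC80 (4 nM final). cAMP was measured by competitive HTRF (cryptate anti-cAMP antibody, cAMP-d2 acceptor).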

Experiment [11] concerns the target D(1A) dopamine receptor (Homo sapiens) (UniProt P21728). In words: HTS Assay for Allosteric Agonists of the Human D1 Dopamine Receptor: Primary Screen for Agonists (AID 488981). Further: potency means the concentration at half of the fitted maximal effect. The gist of the method: (§1)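 Tetracycline-induced HEK293 T-REx cells force-coupled to calcium signalling were incubated overnight at 30 C and dye-loaded at room temperature. Calcium flux over 180 s after compound addition flagged agonists; a further 180 s read after EC20 dopamine flagged potentiators.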

Experiment [12] has the same target. In words: HTS Assay for Allosteric Agonists of the Human D1 Dopamine Receptor: Primary Screen for Potentiators (AID 488982). Put shortly:
as §1

A short description of experiment [13]: qHTS Validation Assay to Find Inhibitors of Chronic Active B-Cell Receptor Signaling (AID 485345; active means well fitted curve in the direction sought with a large enough effect in the main read-out, with a control signal flat, not every such curve was filed as active). The gist of the method: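 TMD8 ABC-DLBCL cells with dox-inducible green luciferase–IκBα fusion and red native luciferase; compounds 46 uM–3 nM, 4 h at 37C with doxycycline in 0.5% FBS IMDM. Green/red ratio normalized to basal and 10 uM MG-132.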
For experiment [14], the target named is Flap endonuclease 1 (Homo sapiens) (UniProt P39748). In words: qHTS Validation Assay for the Inhibitors of Human Flap endonuclease 1 (FEN1) (AID 488816). Put shortly: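 Steps: add FEN1 (10 nM reagent) or buffer only; pin compounds; hold 15 min at room temperature; start with substrate, 50 nM final; read at 0 and 15 min; correct, normalize and fit a four-parameter Hill curve.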

In experiment [15] the target is Transient receptor potential cation channel subfamily V member 1 (Homo sapiens) (UniProt Q8NER1). In words: HTS Assay for Compounds that Act as Enhancers of the Vanilloid Receptor 1 (AID 488979). The gist of the method:
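TRPV1-expressing cells loaded with Fluo-8 calcium dye; compounds added and calcium influx read kinetically for 3 min (agonist phase), then capsaicin at EC20 added and read 2 min more for enhancement. Fluorescence ex 480/em 520 nm.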

The target of experiment [16] is Tyrosyl-DNA phosphodiesterase 1 (Homo sapiens) (UniProt Q9NUW8). In words: Confirmation Assay for Inhibitors of Tyrosyl-DNA Phosphodiesterase (TDP1) (AID 489007). Further: potency means the concentration at half of the fitted maximal effect; nearly all actives have a fitted effect of over 40% in size. The note with it: recombinant human TDP1 enzymatic activity, dose-response. Put shortly: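 AlphaScreen assay of tyrosine-FITC cleavage from a biotinylated DNA substrate (15 nM) by E. coli-expressed human Tdp1 (1 nM). Sequence: compound preincubation 15 min, reaction 5 min, bead detection 10 min, all at room temperature. No-enzyme wells give maximum signal.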

The nature of experiment [17]: Quantitative high throughput screen for delayed death inhibitors of the malarial parasite plastid, 48 hour incubation (AID 488752). Further: nearly all actives have a fitted effect of over 65% in size. Put shortly: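 One-generation (48 h) growth assay: a decrease in luciferase signal from an integrated reporter in P. falciparum-infected red cells (0.1% parasitemia, 2% hematocrit) after compound exposure at 37 C indicates parasite inhibition.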

Experiment [18] has as its target D(1A) dopamine receptor (Homo sapiens) (UniProt P21728). Description: HTS Assay for Allosteric Agonists of the Human D1 Dopamine Receptor: Primary Screen for Antagonists (AID 488983).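 Further: calcium flux response to an EC80 dopamine challenge measured with no-wash dye; nearly all actives have a fitted effect of over 65% in size.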 Further: potency means the concentration at half of the fitted maximal effect. The gist of the method: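 Calcium-flux read-out in inducible HEK293 T-REx cells expressing D1, dye-loaded 30–90 min at room temperature. Kinetic reads: 180 s after compound (agonist phase), then 180 s after an EC80 dopamine challenge.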

DNA polymerase III PolC-type (Bacillus subtilis (strain 168)), sequence (P13267 whole entry, looked up): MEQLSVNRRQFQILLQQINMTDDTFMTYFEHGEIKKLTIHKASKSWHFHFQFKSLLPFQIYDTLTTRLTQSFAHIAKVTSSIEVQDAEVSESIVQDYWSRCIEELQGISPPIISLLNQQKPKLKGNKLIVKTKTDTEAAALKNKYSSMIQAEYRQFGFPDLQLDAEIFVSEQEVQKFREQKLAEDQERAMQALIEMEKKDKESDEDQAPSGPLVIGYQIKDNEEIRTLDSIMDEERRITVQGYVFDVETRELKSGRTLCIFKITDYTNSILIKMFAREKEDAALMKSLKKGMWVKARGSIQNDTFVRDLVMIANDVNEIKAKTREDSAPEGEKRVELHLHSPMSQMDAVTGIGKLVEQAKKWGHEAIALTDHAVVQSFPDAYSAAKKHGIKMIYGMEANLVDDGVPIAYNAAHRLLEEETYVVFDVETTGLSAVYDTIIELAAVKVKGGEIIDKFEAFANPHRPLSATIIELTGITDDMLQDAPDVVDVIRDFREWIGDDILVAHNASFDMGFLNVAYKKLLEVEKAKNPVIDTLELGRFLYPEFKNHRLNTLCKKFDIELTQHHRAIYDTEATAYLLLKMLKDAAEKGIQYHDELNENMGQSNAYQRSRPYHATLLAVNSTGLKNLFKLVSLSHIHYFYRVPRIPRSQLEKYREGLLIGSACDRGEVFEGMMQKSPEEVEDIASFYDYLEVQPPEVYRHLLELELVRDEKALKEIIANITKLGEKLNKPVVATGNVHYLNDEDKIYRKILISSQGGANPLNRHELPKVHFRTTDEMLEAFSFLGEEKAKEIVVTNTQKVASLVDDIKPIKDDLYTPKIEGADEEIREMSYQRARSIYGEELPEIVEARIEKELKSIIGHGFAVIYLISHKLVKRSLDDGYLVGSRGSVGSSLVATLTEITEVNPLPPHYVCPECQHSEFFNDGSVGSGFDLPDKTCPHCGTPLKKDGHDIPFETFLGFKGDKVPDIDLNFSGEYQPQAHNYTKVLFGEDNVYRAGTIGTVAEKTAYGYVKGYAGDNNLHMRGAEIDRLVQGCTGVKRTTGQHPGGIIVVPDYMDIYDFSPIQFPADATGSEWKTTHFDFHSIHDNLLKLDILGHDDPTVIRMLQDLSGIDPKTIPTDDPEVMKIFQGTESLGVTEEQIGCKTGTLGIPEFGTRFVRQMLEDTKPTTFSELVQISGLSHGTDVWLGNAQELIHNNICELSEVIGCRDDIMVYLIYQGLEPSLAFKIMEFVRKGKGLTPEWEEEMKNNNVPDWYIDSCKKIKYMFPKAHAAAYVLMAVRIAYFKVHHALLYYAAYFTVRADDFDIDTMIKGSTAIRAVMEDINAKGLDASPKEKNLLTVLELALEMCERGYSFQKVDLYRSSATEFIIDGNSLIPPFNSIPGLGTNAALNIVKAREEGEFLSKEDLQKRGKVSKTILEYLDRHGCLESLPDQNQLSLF
Tumor susceptibility gene 101 protein (Homo sapiens), sequence (Q99816 whole entry, looked up, the tested form may be a part): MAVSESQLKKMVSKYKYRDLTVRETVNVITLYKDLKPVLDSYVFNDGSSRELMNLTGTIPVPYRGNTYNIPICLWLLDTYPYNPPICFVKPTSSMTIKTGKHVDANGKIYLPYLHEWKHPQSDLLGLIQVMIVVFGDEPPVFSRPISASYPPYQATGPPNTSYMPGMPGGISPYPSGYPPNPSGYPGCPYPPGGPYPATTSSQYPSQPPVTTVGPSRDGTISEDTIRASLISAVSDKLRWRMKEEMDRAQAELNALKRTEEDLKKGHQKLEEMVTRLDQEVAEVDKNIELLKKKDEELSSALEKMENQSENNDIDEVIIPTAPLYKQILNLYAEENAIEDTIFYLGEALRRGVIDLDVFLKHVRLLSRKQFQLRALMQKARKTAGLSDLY
ATP-dependent 6-phosphofructokinase (Trypanosoma brucei brucei), sequence (O15648 whole entry, looked up): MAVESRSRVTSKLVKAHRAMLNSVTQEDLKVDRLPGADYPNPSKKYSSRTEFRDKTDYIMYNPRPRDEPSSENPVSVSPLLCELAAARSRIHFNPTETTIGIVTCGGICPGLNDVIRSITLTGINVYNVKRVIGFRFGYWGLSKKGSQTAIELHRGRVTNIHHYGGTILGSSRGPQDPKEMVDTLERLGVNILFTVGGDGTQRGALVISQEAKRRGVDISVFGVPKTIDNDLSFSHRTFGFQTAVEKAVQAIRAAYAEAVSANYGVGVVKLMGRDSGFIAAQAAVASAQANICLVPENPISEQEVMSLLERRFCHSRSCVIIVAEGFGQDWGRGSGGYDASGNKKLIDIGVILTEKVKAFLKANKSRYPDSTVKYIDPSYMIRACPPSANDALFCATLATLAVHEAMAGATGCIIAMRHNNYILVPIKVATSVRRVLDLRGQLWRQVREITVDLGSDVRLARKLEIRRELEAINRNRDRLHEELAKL
Chromobox protein homolog 1 (Homo sapiens), sequence (P83916 whole entry, looked up): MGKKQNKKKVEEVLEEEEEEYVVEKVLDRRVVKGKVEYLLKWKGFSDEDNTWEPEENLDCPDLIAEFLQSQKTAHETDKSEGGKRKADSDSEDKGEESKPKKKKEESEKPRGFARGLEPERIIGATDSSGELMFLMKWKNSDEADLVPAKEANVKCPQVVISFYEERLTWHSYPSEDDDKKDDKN
Thyrotropin receptor (Homo sapiens), sequence (P16473 whole entry, looked up): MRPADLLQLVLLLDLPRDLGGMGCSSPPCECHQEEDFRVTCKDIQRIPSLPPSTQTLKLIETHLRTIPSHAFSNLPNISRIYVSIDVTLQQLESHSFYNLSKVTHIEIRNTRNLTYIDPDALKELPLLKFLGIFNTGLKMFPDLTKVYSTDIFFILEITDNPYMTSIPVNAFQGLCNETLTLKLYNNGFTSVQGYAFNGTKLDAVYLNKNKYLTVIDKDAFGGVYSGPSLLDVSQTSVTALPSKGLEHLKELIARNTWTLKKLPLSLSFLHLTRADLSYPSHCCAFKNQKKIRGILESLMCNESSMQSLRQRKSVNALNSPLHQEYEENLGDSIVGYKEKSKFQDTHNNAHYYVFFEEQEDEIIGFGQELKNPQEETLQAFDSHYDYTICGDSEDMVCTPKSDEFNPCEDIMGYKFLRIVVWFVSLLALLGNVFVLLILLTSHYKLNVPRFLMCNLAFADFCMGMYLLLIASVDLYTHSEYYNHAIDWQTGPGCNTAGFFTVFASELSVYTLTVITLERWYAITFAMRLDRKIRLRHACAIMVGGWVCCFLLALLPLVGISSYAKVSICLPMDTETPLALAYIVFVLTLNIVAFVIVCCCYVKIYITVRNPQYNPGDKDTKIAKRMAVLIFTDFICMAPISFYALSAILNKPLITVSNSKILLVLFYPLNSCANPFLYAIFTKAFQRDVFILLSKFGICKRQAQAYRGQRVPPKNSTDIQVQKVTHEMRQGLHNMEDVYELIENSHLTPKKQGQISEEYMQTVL
Methanococcus maripaludis chaperonin (MmCpn), sequence (Q6LX38 1-543): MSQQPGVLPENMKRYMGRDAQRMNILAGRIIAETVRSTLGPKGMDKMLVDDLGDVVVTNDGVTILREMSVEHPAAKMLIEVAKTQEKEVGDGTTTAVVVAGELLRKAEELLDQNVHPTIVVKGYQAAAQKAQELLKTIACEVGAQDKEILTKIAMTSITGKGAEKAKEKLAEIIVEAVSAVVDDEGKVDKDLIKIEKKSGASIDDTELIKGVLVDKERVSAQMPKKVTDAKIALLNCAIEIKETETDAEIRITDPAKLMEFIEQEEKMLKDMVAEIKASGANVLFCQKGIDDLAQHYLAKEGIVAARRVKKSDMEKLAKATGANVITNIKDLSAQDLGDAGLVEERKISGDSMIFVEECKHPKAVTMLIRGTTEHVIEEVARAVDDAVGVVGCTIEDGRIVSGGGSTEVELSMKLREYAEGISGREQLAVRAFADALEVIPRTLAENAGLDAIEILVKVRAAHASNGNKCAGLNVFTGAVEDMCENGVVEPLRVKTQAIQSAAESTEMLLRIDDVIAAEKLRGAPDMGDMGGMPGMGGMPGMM
Transient receptor potential cation channel subfamily V member 1 (Homo sapiens), sequence (Q8NER1 whole entry, looked up): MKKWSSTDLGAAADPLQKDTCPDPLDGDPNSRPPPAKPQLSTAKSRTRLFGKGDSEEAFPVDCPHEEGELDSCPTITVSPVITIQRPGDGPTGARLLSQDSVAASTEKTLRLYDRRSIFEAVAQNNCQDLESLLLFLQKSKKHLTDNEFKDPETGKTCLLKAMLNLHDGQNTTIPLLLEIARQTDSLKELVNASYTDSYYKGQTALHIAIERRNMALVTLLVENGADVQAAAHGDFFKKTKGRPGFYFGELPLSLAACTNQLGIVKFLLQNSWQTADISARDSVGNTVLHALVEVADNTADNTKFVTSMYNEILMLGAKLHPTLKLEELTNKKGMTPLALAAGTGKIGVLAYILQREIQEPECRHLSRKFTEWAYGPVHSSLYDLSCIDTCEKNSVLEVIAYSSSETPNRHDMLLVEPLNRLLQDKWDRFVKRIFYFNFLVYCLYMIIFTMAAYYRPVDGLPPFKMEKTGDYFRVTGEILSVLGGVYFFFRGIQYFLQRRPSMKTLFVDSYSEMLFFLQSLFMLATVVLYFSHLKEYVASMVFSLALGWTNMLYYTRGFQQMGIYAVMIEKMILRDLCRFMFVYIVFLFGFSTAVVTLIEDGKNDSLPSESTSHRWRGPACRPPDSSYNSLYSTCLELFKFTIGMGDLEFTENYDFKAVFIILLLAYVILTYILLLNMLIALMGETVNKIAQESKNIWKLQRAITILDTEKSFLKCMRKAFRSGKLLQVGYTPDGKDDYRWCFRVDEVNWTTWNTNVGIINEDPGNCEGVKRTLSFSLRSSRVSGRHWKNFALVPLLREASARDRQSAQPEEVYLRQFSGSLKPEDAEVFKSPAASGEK
Flap endonuclease 1 (Homo sapiens), sequence (P39748 whole entry, looked up): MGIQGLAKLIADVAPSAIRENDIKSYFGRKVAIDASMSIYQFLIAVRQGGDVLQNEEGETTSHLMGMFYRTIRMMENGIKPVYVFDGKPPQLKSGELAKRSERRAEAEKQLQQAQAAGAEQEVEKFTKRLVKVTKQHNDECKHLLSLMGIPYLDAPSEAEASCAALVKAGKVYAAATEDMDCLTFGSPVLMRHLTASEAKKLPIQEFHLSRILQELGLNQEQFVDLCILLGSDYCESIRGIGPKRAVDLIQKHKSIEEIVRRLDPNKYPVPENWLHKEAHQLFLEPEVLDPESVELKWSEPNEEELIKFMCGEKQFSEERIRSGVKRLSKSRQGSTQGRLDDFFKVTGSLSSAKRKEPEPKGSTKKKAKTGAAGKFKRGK

Turning to `O=C(O)C(Cl)Cl`, in experiment [1], the Potency result is “inactive”.
The same measure, in the same setting: as for `O=C(O)COc1ccccc1`, the entry is “inactive”; as for `CC[N+]1(CCOC(=O)C(O)(c2ccccc2)c2ccccc2)CCCCC1`, “inactive”; as for `C#CC1(O)CCC2C3CCC4=CC(=O)CCC4(C)C3CCC21C` (stereo not drawn), “inactive”.
With `CN[C@@H]1C[C@@H](c2ccc(Cl)c(Cl)c2)c2ccccc21`, the Potency entry in experiment [2], in experiment [6], in experiment [7] and in [8] was “inactive” each time. Besides, the call in experiment [3], in experiment [4], in experiment [5], in experiment [9], in experiment [10] and in [12] was inactive. For the same compound, the Potency in experiment [11] is 12.6 µM (active).
On to `Cc1ccc(Cl)c(O)c1`, for which, in [1], the Potency result was “inactive”.
Turning to `C1CCC(NC2CCCCC2)CC1`, in experiment [1], the Potency entry was “inactive”.
Still for that read-out and setting: as for `Cc1cc(O)ccc1Cl`, the entry is “inactive”.
In the case of `c1ccc(CCCN2CCN(CCOC(c3ccccc3)c3ccccc3)CC2)cc1`, the Potency entry in [2], in experiment [6], in experiment [14] and in experiment [11] was “inactive” each time. Besides, the compound was classed as inactive in experiment [3], in [13], in [5], in experiment [9], in experiment [15] and in experiment [10]. Also, in experiment [12], the result was inactive. In addition, the Potency is 39.8 µM (active) in experiment [7] and 0.0084 µM (active) in experiment [8].
Consider `C[C@]12CCC(=O)C(O)=C1CC[C@@H]1[C@H]3CCC(=O)[C@@]3(C)CC[C@@H]12`, for which the Potency result in experiment [1] was “inactive”.
The same measure, in the same setting: to `COC(C)(C)CCCC(C)C/C=C/C(C)=C/C(=O)OC(C)C` (stereo not drawn) belongs “inactive”.
Regarding `CC(=O)[O][Hg][c]1ccccc1`, the Potency in experiment [16] is 10 µM (active); in experiment [1], 7.94 µM (active).
Consider `Cc1nccc2c1[nH]c1ccccc12`, for which the Potency result in [2], in experiment [17], in [6], in experiment [7], in experiment [8] and in experiment [11] was “inactive” in each case. Moreover, the Potency result in [18] was “inactive”. Besides, the result in [3], in experiment [5], in experiment [9], in experiment [15], in [10] and in experiment [12] was inactive.
For the compound `CN(C)[C@@H]1C(=O)C(C(N)=O)=C(O)[C@@]2(O)C(=O)C3=C(O)c4c(O)cccc4[C@@](C)(O)[C@H]3[C@H](O)[C@@H]12`, in experiment [1], the Potency entry is “inactive”.
`Cc1nc(-c2ccc(-c3ccc(C(=O)N4CCc5cc6c(cc54)C4(CCN(C)CC4)CO6)cc3)c(C)c2)no1`: in [7], the Potency is 11.2 µM (active). Further, the result in experiment [15] and in experiment [10] was inactive.
As for `NC1CCc2cc(O)c(O)cc2C1` (stereo not drawn), the Potency entry in experiment [2] and in experiment [17] was “inactive” each time. Moreover, the compound was classed as inactive in [3], in experiment [13], in experiment [5], in experiment [9], in [15] and in experiment [10]. In addition, the result in [12] was inactive. Besides, the Potency in [7] was 79.4 µM (active); in experiment [11] it was 0.158 µM (active); in experiment [18], 0.0891 µM (active).
Take `CC(C)NC(C)Cc1ccc(I)cc1` (stereo not drawn): the Potency result in [2], in [6], in experiment [7], in [8], in [11] and in experiment [18] was “inactive” in each case. The Potency entry in [1] was “inactive”. Moreover, the result in experiment [3], in experiment [13], in [5], in [9], in experiment [10] and in [12] was inactive.
Turning to `C=CCN1CC[C@]23CCCCC2[C@H]1Cc1ccc(O)cc13` (stereo partly drawn), the Potency result in [2], in experiment [17], in experiment [6], in experiment [7], in experiment [8] and in experiment [11] was “inactive” throughout. The Potency result in experiment [18] and in experiment [1] was “inactive” in each case. The result in [3], in experiment [13], in experiment [5], in experiment [9], in experiment [15] and in experiment [10] was inactive. The outcome in [12] was inactive.
`CCCCCCCCCC(CC)c1ccc(S(=O)(=O)O)cc1` (stereo not drawn): the Potency entry in [1] is “inactive”.
